The panel holds about 83,000 compounds, 20% with a hit somewhere; the sample as a whole holds those more often.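 Activity criterion: percent growth below 10, measured after cells in 96-well plates were exposed to a single compound concentration for 48 hours.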 Values without a mark were called inactive. Active and inactive are the calls of the source.
Each compound was assayed on SNB-75 CNS (assay: NCI-60 one-dose screen, 48 h (100 = growth as untreated, 0 = no growth, -100 = all killed)). Conditions: 10 µM unless noted.
`COc1cccc(C(=O)NNc2nc(Cl)nc(Cl)n2)c1` showed a growth of 87.4%.
In the case of `O=C(/C=C/c1ccc(Cl)cc1)c1cccc(OCCCOc2cccc(C(=O)/C=C/c3ccc(Cl)cc3)c2)c1`, the growth is reported as 91.5%.
Compound `COc1cc(OC)cc(-c2ccc(-c3ccc(C(=N)N)o3)o2)c1` has a growth of 87.6%.
With `Fc1cccc(-c2ccc3c(c2)C2(CCNCC2)CN3)c1` the growth was 92%.
In the case of `S=C(c1ccc2c(c1)OCO2)N1CCN(c2cccc(Cl)c2)CC1`, the growth is reported as 12.5%.
In the case of `O=C(NCc1cccc(CNC(=O)Nc2nc3ccccc3[nH]2)c1)Nc1nc2ccccc2[nH]1`, the growth is reported as -42.2% (active).
Work on `CCOC(=O)c1cnc2c(N=Nc3ccc(OC)cc3)c(N)nn2c1N` yielded a growth of 106%.
With `Cc1ccc2nc(NC(=O)CSc3nc(-c4ccccc4)c(C#N)c4nnnn34)sc2c1` the growth was 96.6%.
`C#CC#CC#CC#CC#CC#CC#CC#CC[C@@H]1OC[C@@H](COC(=O)O[C@@H](C(=O)O[C@H]2C[C@@]3(O)[C@@H](OC(=O)c4ccccc4)[C@@H]4[C@]5(OC(C)=O)CO[C@@H]5C[C@H](O)[C@@]4(C)C(=O)[C@H](OC(C)=O)C(=C2C)C3(C)C)[C@@H](NC(=O)c2ccccc2)c2ccccc2)O1` gave a growth of 90.1%.
Compound `COCCn1cc(-c2csc(-c3c[nH]c4ccc(Br)cc34)n2)c2cccnc21` has a growth of 39.7%.
`c1nc2ccc(-c3cc4ccc5[nH]ncc5c4c4c3CCCC4)cc2[nH]1` was tested, and the growth was 71.2%.
For `O=[N+]([O-])c1ccc(-c2cn3nc(-c4c[nH]c5ccccc45)sc3n2)cc1`, the growth was 96.4%.
Compound `CN(Cc1cnc2nc(N)nc(N)c2n1)c1ccc(C(=O)NC(CCC(=O)O)C(=O)O)cc1Br` (stereo not given) has a growth of 54.5%.
With `COc1ccc(-c2nc3c(N)c(CO)cnc3s2)cc1` the growth was 82.9%.
With `O=C(Cn1nnc2ccccc21)N/N=C/c1c[nH]c2ccccc12` the growth was 33.5%.
Compound `N#Cc1cccc(C2C3=C(COC3=O)N(CCO)c3cc4c(cc32)OCO4)c1` (stereo not given) has a growth of 13%.
With `O=C(/C=C/C12c3ccccc3C(c3ccccc31)C1C(=O)NC(=O)C12)c1ccc(Br)cc1` (stereo not given) the growth was 55.7%.
`COc1cccc(/C=N/NC(=O)c2ccccc2N2CCCC2)c1O` showed a growth of 67.4%.
In the case of `COc1cc(/C=C/C(=O)c2ccc(-n3cc(CN4CCN(c5cc6c(cc5F)c(=O)c(C(=O)O)cn6C5CC5)CC4)nn3)cc2)ccc1O`, the growth is reported as 89.2%.
`C=CN(C(=O)N1CCN(c2cc3c(cc2F)c(=O)c(C(=O)O)cn3C2CC2)CC1)c1nc(-c2ccc(OC)cc2)cs1` gave a growth of 23.6%.
Work on `Oc1ccc(/C=C/c2ccc(O)cc2)cc1` yielded a growth of 46.9%.
`COc1ccc(/C=C/C(c2cc(OC)c(OC)c(OC)c2)n2ccnc2)cc1O` (stereo not given) gave a growth of 20%.
With `O=C(N=Nc1c(O)[nH]c2ccccc12)Nc1ccc(F)cc1` the growth was 91.3%.
`O=c1ccc(=O)n(-c2nc(-c3ccc([N+](=O)[O-])cc3)cs2)[nH]1` gave a growth of 92%.
`Oc1c(CN2CCC(N3CCCCC3)CC2)cc(Cc2cc(CN3CCC(N4CCCCC4)CC3)c(O)c3ncccc23)c2cccnc12` was tested, and the growth was 54.1%.
